# Screening data (PubChem)
# Compounds with a hit are over-represented: about 1.7% of the library has one in this group of screens.
# CCHF vOTU inh: CCHFV vOTU protease inhibitors, primary screen, biochemical, Pep-AMC substrate, fluorescence. Crimean-Congo hemorrhagic fever virus L polyprotein viral ovarian tumor (vOTU) protease …. inhibition, % at 11.5 µM. 370,000 tested, 0.55% active. AID 651958, 2012; in the data active means inhibition above about 30%; further: 0% = vehicle wells with enzyme and 100% = no enzyme wells
# RecA splice inh: Mtb RecA intein splicing inhibitors, primary screen, biochemical, fluorescence, HTS; Protein RecA (Mycobacterium tuberculosis (strain ATCC 25618 / H37Rv)), P9WHJ3; 290,000 tested, 0.75% active; inhibition, % (no concentration beside the values); cell-free RecA intein splicing; in the data active means inhibition above about 30%;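 further: 0% = vehicle wells and 100% = reference inhibitor control wells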
# SSB-PriA inh: inhibitors of Klebsiella pneumoniae PriA binding to SSB C-terminal tail, primary screen, biochemical, AlphaScreen; PriA–SSB C-terminal tail interaction (Klebsiella pneumoniae); AlphaScreen SSBct-PriA binding, biotinylated peptide; inhibition, % at 33 µM; 430,000 tested, 0.6% active; in the data active means inhibition mostly above about 37%, no sharp cut-off; inactive means mostly below about 20%;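 further: plate controls were negative control peptide for no effect and reference peptide for full effect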
# 3CLpro inhibitor: SARS-CoV 3CLpro protease inhibitors, primary screen, biochemical, quenched FRET; 290,000 tested, 0.14% active; recombinant SARS-CoV 3CLpro, quenched FRET peptide cleavage; inhibition, % at 6 µM; Replicase polyprotein 1ab (Severe acute respiratory syndrome coronavirus), P0C6X7; in the data active means inhibition above about 12%
# DUSP3 inh: VHR1 phosphatase inhibitors, primary screen, biochemical, absorbance, uHTS; 290,000 tested, 0.52% active; inhibition, % at 13.3 µM; recombinant VHR phosphatase, pNPP absorbance; in the data active means inhibition above about 50%
# Target sequence (P51452 whole entry, looked up): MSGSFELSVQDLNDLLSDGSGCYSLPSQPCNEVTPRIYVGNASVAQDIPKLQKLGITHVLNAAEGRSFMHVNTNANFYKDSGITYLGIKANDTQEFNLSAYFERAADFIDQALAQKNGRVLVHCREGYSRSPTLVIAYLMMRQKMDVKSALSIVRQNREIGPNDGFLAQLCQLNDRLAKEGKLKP
# Active calls of the source: *; nt = not tested or not shown; + = active, no number; ! = repeats disagree.
SMILES,CCHF vOTU inh,RecA splice inh,SSB-PriA inh,3CLpro inhibitor,DUSP3 inh
COc1ccc(N(C(=O)c2cccnc2)S(=O)(=O)c2ccc(F)cc2)cc1,-6,7,-7,-3,53*
CCN(Cc1ccc(OC)c(F)c1)C(=O)CCl,2,49*,0,0,0
Cc1cc(-c2nnc(NC(=O)c3cc(C)on3)o2)n(C)n1,nt,nt,-5,nt,nt
COc1ccc(Nc2ccccc2N)cc1,-11,4,82*,-2,12
Nc1cc(N)nc(SCC(=O)Nc2ccc3c(c2)OCO3)n1,8,-4,-6,-5,53*
Cc1ccc(CN(C(=O)N2CCN(C)CC2)S(=O)(=O)c2ccc(C)cc2)cc1,-1,-1,-6,nt,nt
Cc1cccc(-c2nc(CSc3nc4c(c(=O)[nH]3)CCC4)c(C)o2)c1,-7,-3,96*,-1,-4
Cc1ccc(-c2nc(P(=O)(c3ccccc3)c3ccccc3)c(N3CCOCC3)o2)cc1,-4,10,25,4,2
CCn1c(=O)c([N+](=O)[O-])c(Cl)c2ccccc21,nt,41*,-11,-5,34
c1ccc(-c2csc(Nc3nc4cc5c(cc4s3)OCO5)n2)nc1,nt,nt,1,nt,nt
N#Cc1nc(COc2ccc(Br)cc2)oc1N1CCCCCC1,3,10,24,-8,17
CCN(CC)C(=S)SC1=C(Cl)CS(=O)(=O)C1,nt,nt,98*,nt,nt
CCN(c1ccccc1)S(=O)(=O)c1ccc2c(c1)CC(C)N2C(=O)C1CC1 (centres undefined),2,7,-8,5,-4
CN1CCC(O)C1=O (centres undefined),nt,nt,-10,nt,nt
CCN(CC)CCN(C(=O)c1ccc(S(=O)(=O)N2CCCC2)cc1)c1nc2c(F)cccc2s1,nt,nt,14,nt,nt
COc1ccc(OC)c(CCNC(=O)C(C)n2nc(C)c3c(C)n(-c4ccc(C)cc4)nc3c2=O)c1 (centres undefined),8,5,2,-1,56*
CCOc1ccccc1NC(=O)CN1CCN(c2nccn2-c2cccc(Cl)c2)CC1,nt,nt,59*,nt,nt
O=C(N/N=C\c1cc(Cl)ccc1O)c1ccc(S(=O)(=O)N2CCCCC2)cc1,0,0,nt,0,64*
N#CC1=C(N)N(c2ccccc2)C(c2ccco2)C1(C#N)C#N (centres undefined),3,8,16,-1,9
O=C1c2ccccc2-c2c1nc1c([n+]2[O-])CCCC1,10,37*,-29,-5,15
CC(=O)c1sc(NC(=O)c2ccc(S(=O)(=O)N(C)C3CCCC3)cc2)nc1C,nt,nt,-7,nt,nt
COC(=O)C1CCN(C(=O)CCc2csc(NC(=O)NC3CCCCC3)n2)CC1,nt,nt,4,nt,nt
CCOC(=O)c1cc([N+](=O)[O-])sc1NC(=O)c1ccc(SC)cc1,nt,nt,-8,nt,nt
Cn1c(SCC(=O)Nc2ccc(OC(F)(F)F)cc2)nnc1-c1ccc(=O)n(C)c1,nt,nt,-1,nt,nt
COc1ccc(NC(=O)c2csc(Nc3ccc(OC(F)F)cc3)n2)cc1OC,nt,nt,+,nt,nt
SMILES,CCHF vOTU inh,RecA splice inh,SSB-PriA inh,3CLpro inhibitor,DUSP3 inh
O=C(O)CCCCCNC1=C(n2nnc3ccccc32)C(=O)c2ccccc2C1=O,nt,nt,-17,nt,nt
COc1ccccc1C1=NN(C(=S)Nc2ccccc2)C(c2ccco2)C1 (centres undefined),3,7,39*!,3,21
O=C(c1ccccc1C(F)(F)F)N1CCN(c2ccc(-c3ccccn3)nn2)CC1,nt,nt,150*,nt,nt
Cc1ccccc1OCC(=O)Nc1ccc(C)c(N2CCCC2=O)c1,nt,nt,5,nt,nt
O=C(CSc1ccc(-c2ccccn2)nn1)NC1CCCCC1,2,-1,72*!,0,2
Cc1nc2scc(-c3cccc(NS(=O)(=O)c4ccc(F)cc4F)c3)n2c(=O)c1C,nt,nt,5,nt,nt
CCCN1CCCc2cc(CCNC(=O)c3cccs3)ccc21,nt,nt,63*,nt,nt
Cc1ccnc(Nc2ccc(NCCNC(=O)Nc3ccc(F)c(Cl)c3)nn2)c1,nt,nt,96*,nt,nt
C=C(C)CN1C(=O)C2(OCCO2)c2cc(Br)ccc21,-11,1,-7,nt,nt
Cc1cc(C(=O)CSc2nncs2)c(C)n1Cc1ccco1,-4,0,10,4,-15
Cc1ccc2sc(N(CCCn3ccnc3)C(=O)c3ccco3)nc2c1C,nt,nt,88*,nt,nt
COC(=O)c1ccc(C)c(-n2c(N)c(C(=O)NCc3ccco3)sc2=S)c1,nt,nt,31,nt,nt
Cc1ccc(S(=O)(=O)N2CCC[C@H](C(=O)Nc3cc(C)nn3C(C)C)C2)cc1,nt,nt,-7,nt,nt
CC1CC(C)CN(S(=O)(=O)N2CCCC(C(=O)NCCCN3CCCCC3C)C2)C1 (centres undefined),10,-1,-12,-5,2
O=C(c1cccs1)N1CCN(c2ccc(-c3cccs3)nn2)CC1,nt,nt,0,nt,nt
O=Cc1ccc2ccc3cccnc3c2n1,-10,-6,81*,4,57*
CC(C)(C)C1=Nn2c(nnc2-c2ccccn2)SC1,9,-3,90*,-3,11
Cc1ccc(NC(=O)Oc2ccccc2)cc1N1CCCCC1=O,nt,nt,-3,nt,nt
CCOc1cn(C)c(C(=O)Nc2cccc(C(C)=O)c2)cc1=O,nt,nt,-3,nt,nt
CS(=O)(=O)N1CCN(c2ccc([N+](=O)[O-])c(N3CCCC3)c2)CC1,nt,nt,57*,nt,nt
Cn1c(=O)oc2cc(S(=O)(=O)N3CCCC(C(=O)NCC4COc5ccccc5O4)C3)ccc21 (centres undefined),0,-2,104*,1,32
Cc1cc(=O)n2nc(N3CCC(C(=O)NCc4ccccc4)CC3)sc2n1,8,-5,3,-3,52*
COC(=O)c1c(NC(=O)CC2Sc3ccccc3NC2=O)sc2c1CCC(C(C)(C)C)C2 (centres undefined),nt,nt,-4,nt,nt
N#CC(C#N)=NNc1ccc(S(=O)(=O)N2CCCC2)cc1,19,30*,7,0,-1
COc1ccc2sc(N(Cc3ccccc3)C(=O)c3ccc(S(=O)(=O)N(C)C)cc3)nc2c1,nt,nt,-10,nt,nt
SMILES,CCHF vOTU inh,RecA splice inh,SSB-PriA inh,3CLpro inhibitor,DUSP3 inh
CC(CCc1ccccc1)NC(=O)Nc1c[nH]c2ccccc12 (centres undefined),nt,nt,39*,nt,nt
O=C(NCCc1ccc(N2CCCC2)cc1)C(=O)Nc1ccon1,nt,nt,-6,nt,nt
CCN(CC)S(=O)(=O)N1CCC(C(=O)NCc2ccco2)CC1,-1,0,4,-3,-6
CCOC(=O)c1nn(-c2ccccc2)c(=O)c2c(N)scc12,37*,nt,0,-3,5
O=C1/C(=C/Nc2cccc([N+](=O)[O-])c2)CCc2ccccc21,-6,60*,nt,-2,-12
COc1cccc(-c2ccc(=O)n(CCCC(=O)Nc3cc(C)no3)n2)c1,nt,nt,-8,nt,nt
CCOc1ccc(CN(C)C(=O)CCl)cc1,-9,55*,-6,0,6
Cc1cc(Br)cc(C)c1NC(=O)CSc1cccc2cccnc12,nt,nt,59*,nt,nt
CCCN1CCCc2ccc(N)cc21,nt,nt,130*,nt,nt
COc1ccc2c(C)cc(SCC(=O)Nc3cc(C(N)=O)cc(C(N)=O)c3)nc2c1,-15,-1,-2,1,-7
O=C(c1c[nH]c(C(=O)C(Cl)(Cl)Cl)c1)c1ccc(F)cc1F,-13,34*,-11,2,nt
Cn1cc(C=C2C(=O)NC(=O)NC2=O)c2ccccc21,1,0,7,4,22
C=CC[n+]1c(C)csc1Nc1cccc(Br)c1,5,8,61*,-1,5
